Screening data: PubChem, National Center for Advancing Translational Sciences (NCATS)
DT40 TDP1 CPT: growth inhibition of DT40 Tdp1-/-;hTDP1 cells with camptothecin (screen for TDP1 inhibitors); actives 12% (n = 420,000); Potency, µM (doses to about 46.2 µM), without a hit: top-dose activity change, negative = growth inhibition, most hits filed as inhibitors; AID 686979; chicken DT40 Tdp1-/-;hTDP1 cells + 20 nM CPT, ATP luminescence, 48 h; note: nearly all actives have a fitted effect of over 55% in size
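Chicken DT40 Tdp1-/- cells stably complemented with human TDP1 were seeded at 400 cells/well in medium containing 20 nM camptothecin, exposed to pin-transferred compounds, and grown at 37 °C for at least 48 hr. Viability was read as ATP luminescence.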
KB-3-1 cytotox: KB-3-1 parental cell cytotoxicity | KB-3-1 viability, CellTiter-Glo ATP luminescence, 72 h | Potency, µM (series often up to 46.1 µM), most hits filed as cytotoxic | actives 1.4% (n = 400,000) | AID 1347075; note: nearly all actives have a fitted effect of over 60% in size
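Screening of KB-3-1 cells (DMEM, 10% FBS, phenol-red free) ran from lowest to highest compound concentration; after 72 h at 37 °C viability was read luminescently and curves fitted.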
HT1080 IDH1KD tx: HT-1080 IDH1 knockdown cell toxicity (counter line). HT-1080 IDH1 knockdown viability, ATP luminescence, 48 h. Potency, µM (highest dose often 46.1 µM), without a hit: at the top dose activity, negative = toxicity, usual class: cytotoxic. actives 2% (n = 360,000). AID 686971;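 note: 0% = DMSO wells and -100% = cell-free medium wells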
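HT-1080-IDH1KD cells (IDH1 knocked down), 750/well in RPMI with 5% FBS, treated with compound 48 h at 37 degrees C. Viability by CellTiter-Glo luminescence, normalised to DMSO and no-cell wells; concentration-response curves classed.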
TDP1 cell noCPT: qHTS for Inhibitors of human tyrosyl-DNA phosphodiesterase 1 (TDP1): qHTS in cells in absence of CPT; DT40 Tdp1-/- hTDP1 cells, no CPT, ATP luminescence, 48 h; actives 15% (n = 420,000); Potency, µM (top dose mostly 46.2 µM), for the others: at the highest dose activity change, negative = growth inhibition, most hits filed as inhibitors; note: nearly all actives have a fitted effect of over 55% in size
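No-CPT arm: Tdp1-/-;hTDP1 DT40 cells (400/well) plus compounds, incubated ≥48 hr at 37 °C. Readout CellTiter-Glo luminescence.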
HT1080NT lethal: kills 2HG-producing HT-1080-NT fibrosarcoma cells; AID 686970; HT-1080-NT fibrosarcoma viability, CellTiter-Glo ATP luminescence, 48 h; actives 1.6% (n = 360,000); Potency, µM (series often up to 46.1 µM), without a hit: at the top dose activity, negative = less viability, most hits filed as cytotoxic;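 note: NT is the 2HG producing partner of a matched IDH1 knockdown line; 0% = DMSO-treated cells and -100% = media-only wells without cells; nearly all actives have a fitted effect of over 55% in size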
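HT-1080-NT fibrosarcoma cells (2HG-overproducing), 750 cells/well in RPMI with 5% FBS, dosed after 2 h and incubated 48 h at 37C. CellTiter-Glo luminescence normalized to DMSO and no-cell wells; concentration-response curves fitted and classed.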
KB-V1 MDR tox: kills drug-selected multidrug resistant KB-V1 cells | KB-V1 MDR cells viability, CellTiter-Glo, 72 h | actives 3.4% (n = 400,000) | Potency, µM (top dose mostly 46.1 µM), hits mostly cytotoxic; note: nearly all actives have a fitted effect of over 60% in size
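Cells of the MDR subline KB-V1 are plated, dosed with compound at multiple concentrations, and incubated 72 h at 37 degrees C; CellTiter-Glo is then added and luminescence read after 10 min.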
An asterisk follows results filed as active. In the library only some 19% were active in any assay of this set; here they are far more common. Calls come from the whole dose curve; as a rule, active = well fitted curve in the direction sought with a large enough effect; inconclusive = small, poorly fitted or top-dose-only effect, or another doubt; inactive = no such curve, though single readings can be large; an effect the other way counts as inactive or inconclusive. Unless noted, % is set by controls: 0 for no effect and ±100 for the full control effect; potency is the fitted concentration of half-maximal effect.

Screening COc1ccc(/C=C/c2cnc3ccccc3n2)cc1OC returned DT40 TDP1 CPT inconclusive, KB-3-1 cytotox inactive, TDP1 cell noCPT 20µM* and KB-V1 MDR tox inactive.
`Cc1ccc(NC(=O)c2ccccc2-c2ccc(C(F)(F)F)cc2)cc1S(=O)(=O)N1CCOCC1` gave DT40 TDP1 CPT inconclusive, KB-3-1 cytotox inactive, HT1080 IDH1KD tx -20.3%, TDP1 cell noCPT 14.6µM*, HT1080NT lethal -23.0% and KB-V1 MDR tox inactive.
`Cc1nc2c3ccccc3nc(SCC(=O)N3CC(C)CC(C)C3)n2n1` (centres undefined) gave DT40 TDP1 CPT inconclusive, KB-3-1 cytotox inactive, HT1080 IDH1KD tx -5.0%, TDP1 cell noCPT inconclusive, HT1080NT lethal 1.8% and KB-V1 MDR tox 0.581µM*.
For c1ccc(-c2noc(-c3cccnc3)n2)nc1 the results were DT40 TDP1 CPT -23.4%, KB-3-1 cytotox inactive, HT1080 IDH1KD tx -28.7%, TDP1 cell noCPT inconclusive, HT1080NT lethal -11.8% and KB-V1 MDR tox inactive.
COc1ccc(CNS(=O)(=O)c2ccc(-c3cc(C(F)(F)F)on3)s2)cc1OC was read as DT40 TDP1 CPT 9.2µM* and TDP1 cell noCPT 5.17µM*.
Screening CCSC1=N/C(=C\C=C2/Oc3ccccc3N2CC)C(=O)S1 returned DT40 TDP1 CPT -25.7%, KB-3-1 cytotox inactive, HT1080 IDH1KD tx 10.7%, TDP1 cell noCPT inconclusive, HT1080NT lethal -0.8% and KB-V1 MDR tox inactive.
CC1=C(C(=O)N2CCOCC2)C(c2ccc(O)cc2)NC(=S)N1 (centres undefined) was read as DT40 TDP1 CPT 9.3%, KB-3-1 cytotox inactive, HT1080 IDH1KD tx 10.1%, TDP1 cell noCPT 1.3%, HT1080NT lethal 15.2% and KB-V1 MDR tox inactive.
`Cc1ccc(S(=O)(=O)N2CCOCC2)cc1NC(=O)CN1CCC(Cc2ccccc2)CC1` gave DT40 TDP1 CPT inconclusive, KB-3-1 cytotox 20.6µM*, HT1080 IDH1KD tx -7.7%, TDP1 cell noCPT 8.2µM*, HT1080NT lethal -23.4% and KB-V1 MDR tox inactive.
Screening O=C(c1noc2c1CCc1ccccc1-2)N1CCOCC1 returned DT40 TDP1 CPT -14.1%, KB-3-1 cytotox inactive, HT1080 IDH1KD tx -19.6%, TDP1 cell noCPT -23.4%, HT1080NT lethal 2.3% and KB-V1 MDR tox 16.4µM*.
For O=C(NCc1ccccc1Cl)c1ccc2c(O)c(S(=O)(=O)c3ccccc3)c(=O)[nH]c2c1 the results were DT40 TDP1 CPT 17.6%, KB-3-1 cytotox inactive, TDP1 cell noCPT 9.7% and KB-V1 MDR tox inactive.
O=C(NCc1ccco1)C(=O)NCC1OCCN1C(=O)c1ccc(Cl)cc1 (centres undefined) was read as DT40 TDP1 CPT -5.3%, KB-3-1 cytotox inactive, HT1080 IDH1KD tx -0.3%, TDP1 cell noCPT -14.6%, HT1080NT lethal -0.6% and KB-V1 MDR tox inactive.
Screening CCOc1cc(/C=N/N=C/c2ccc(O)c(OCC)c2)ccc1O returned DT40 TDP1 CPT -20.9%, KB-3-1 cytotox inactive, HT1080 IDH1KD tx 2.6%, TDP1 cell noCPT -8.5%, HT1080NT lethal -0.7% and KB-V1 MDR tox inactive.
Screening COc1ccc(NC(=O)c2cc3c(Cl)nc4ccccc4c3s2)cc1OC returned DT40 TDP1 CPT inconclusive, KB-3-1 cytotox inactive, HT1080 IDH1KD tx inconclusive, TDP1 cell noCPT 20.6µM*, HT1080NT lethal inconclusive and KB-V1 MDR tox inconclusive.
O=C1CC2(CCN(C(=O)c3ccccc3[N+](=O)[O-])CC2)Oc2ccccc21 was read as DT40 TDP1 CPT inconclusive, KB-3-1 cytotox inactive, HT1080 IDH1KD tx 1.5%, TDP1 cell noCPT inconclusive, HT1080NT lethal 10.0% and KB-V1 MDR tox inactive.
For Cc1ccc(NC(=O)c2sc3ncnc(N(C)C4CCCCC4)c3c2C)c(C)c1 the results were DT40 TDP1 CPT inconclusive, KB-3-1 cytotox inactive, TDP1 cell noCPT inconclusive and KB-V1 MDR tox inactive.
Screening CCN(Cc1ccccc1)c1ccc(/C=N/NS(=O)(=O)c2cccc([N+](=O)[O-])c2)cc1 returned DT40 TDP1 CPT -13.1%, KB-3-1 cytotox inactive, HT1080 IDH1KD tx -2.1%, TDP1 cell noCPT -27.1%, HT1080NT lethal -10.3% and KB-V1 MDR tox 16.4µM*.
`CCOC(=O)c1c(NC(=O)COc2ccccc2C#N)sc2c1CC(C)(C)NC2(C)C` gave DT40 TDP1 CPT 5.17µM*, KB-3-1 cytotox inconclusive, HT1080 IDH1KD tx -12.2%, TDP1 cell noCPT 5.8µM*, HT1080NT lethal -1.6% and KB-V1 MDR tox inconclusive.
Screening CCOC(=O)C1=C[C@@H](C(C)C)N(S(=O)(=O)c2ccc(C)cc2)[C@H]1c1ccccc1F returned DT40 TDP1 CPT inconclusive, KB-3-1 cytotox inactive, HT1080 IDH1KD tx -19.1%, TDP1 cell noCPT inconclusive, HT1080NT lethal -0.5% and KB-V1 MDR tox inactive.
COc1ccccc1N1CCN(C(=O)C2CCN(S(=O)(=O)c3ccc(Cl)cc3)CC2)CC1 was read as DT40 TDP1 CPT inconclusive, KB-3-1 cytotox inactive, HT1080 IDH1KD tx -1.5%, TDP1 cell noCPT 20.6µM*, HT1080NT lethal 5.2% and KB-V1 MDR tox inactive.
For COc1ccc(CCNC(=O)C2CCN(S(=O)(=O)N3CCC(C)CC3)CC2)cc1OC the results were DT40 TDP1 CPT 3.5%, KB-3-1 cytotox inconclusive, HT1080 IDH1KD tx -1.7%, TDP1 cell noCPT 2.2%, HT1080NT lethal 7.7% and KB-V1 MDR tox 20.6µM*.
N#Cc1c(NC(=O)Cn2c(=O)oc3ccccc32)oc(-c2ccccc2)c1-c1ccccc1 was read as DT40 TDP1 CPT 9.2µM*, KB-3-1 cytotox inactive, HT1080 IDH1KD tx inconclusive, TDP1 cell noCPT 8.2µM*, HT1080NT lethal -29.1% and KB-V1 MDR tox inactive.
For Fc1ccc(-c2cc(-c3nc(-c4cccc(Cl)c4)no3)[nH]n2)cc1 the results were DT40 TDP1 CPT inconclusive, KB-3-1 cytotox inactive, TDP1 cell noCPT inconclusive and KB-V1 MDR tox inactive.
`CCN(CC)c1ccc(C=Nc2ccc(C#N)cc2)c(O)c1` gave DT40 TDP1 CPT 1.1%, KB-3-1 cytotox inactive, HT1080 IDH1KD tx -7.2%, TDP1 cell noCPT 0.1%, HT1080NT lethal 0.4% and KB-V1 MDR tox inactive.
